Reference: PubChem BioAssay (NCATS)
Values without a mark were called inactive. How the calls were made is not given here.

system: HIV-1 nucleocapsid protein NCp7 (binding to TG oligonucleotide); test: HIV Nucleocapsid (AID 346); conditions: HIV-1 NC / fluorescein-TGTGTGTG probe, fluorescence polarization;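 further: potency is for inhibitors that block NC binding and lower polarization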
Method in brief: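 Fluorescence polarization binding of 100 nM HIV-1 NC to 10 nM fluorescein-labelled TG4xF oligonucleotide. Buffer was Hepes pH 7.5 with 250mM NaCl, 1uM ZnCl2, TCEP and 2-mercaptoethanol. Compounds were incubated 1 hr at room temperature before the read.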
Potency means the concentration at half of the fitted maximal effect.

SMILES	Potency
COc1ccccc1CNc1ccnc(-c2cccc(NS(C)(=O)=O)c2)n1	> 20 µM
CN(Cc1ccco1)c1ncncc1-c1ccoc1	> 20 µM
COCCn1c(=O)cnc2cnc(OCc3ccccc3)nc21	> 20 µM
c1ccc(CNc2cc(-c3cccnc3)ncn2)cc1	> 20 µM
O=C(c1cnccn1)N1CCC[C@@]2(CCN(c3cccc(-c4ccccc4)c3)C2)C1	> 20 µM
O=C(Nc1cccc(F)c1)N1CCC2(CC1)CCN(C(=O)c1cnccn1)CC2	> 20 µM
CS(=O)(=O)Nc1cccc(-c2nccc(Nc3ccc(F)cc3)n2)c1	> 20 µM
COCC(=O)N1CCC2(CC1)CCN(c1ccncc1)CC2	> 20 µM
COc1ccccc1CN1CC2(CCN(S(C)(=O)=O)CC2)C1	> 20 µM
CN1CCN(c2ncncc2-c2ccc(N(C)C)cc2)CC1	> 20 µM
CCNc1ncc2nc(-c3ccccc3)c(=O)n(CCC#N)c2n1	> 20 µM
Cc1noc(C)c1-c1cncnc1Nc1ccccc1	> 20 µM
c1ncc(-c2ccc3c(c2)OCO3)c(NCCc2cnc[nH]2)n1	> 20 µM
CC(=O)N1CCC2(CC1)CN(c1ccccc1)C2	> 20 µM
COc1ccc(-n2c(=O)c(CCc3ccccc3)nc3cncnc32)cc1	> 20 µM
CN1CCN(c2cc(-c3ccoc3)ncn2)CC1	> 20 µM
Cc1nc2cnc(N3CCN(C)CC3)nc2n(-c2ccccc2)c1=O	> 20 µM
O=C(c1cc(C(F)(F)F)cc(C(F)(F)F)c1)N1CCC2(CC1)CCN(c1ccccc1)CC2	> 20 µM
CN(C)c1ncc2ncc(=O)n(Cc3ccc(F)cc3)c2n1	> 20 µM
Cc1cccc(CNc2ccnc(-c3ccc(C(=O)N(C)C)cc3)n2)c1	> 20 µM

SMILES	Potency
CC(=O)NCCNc1ncncc1-c1ccc(N(C)C)cc1	> 20 µM
COc1ccccc1-c1cncnc1NCc1cccc(C)c1	> 20 µM
Cn1c(=O)c(-c2ccccc2)nc2cncnc21	> 20 µM
CN(C)c1ncc2nc(-c3ccc(Cl)cc3)c(=O)n(C)c2n1	> 20 µM
COC(=O)N1CCC[C@@]2(CCN(C(=O)Nc3ccc(OC)cc3)C2)C1	> 20 µM
N#Cc1cccc(-c2nc3cnc(N4CCOCC4)nc3n(Cc3ccc(F)cc3)c2=O)c1	> 20 µM
COc1cccc(Cn2c(=O)c(-c3cc(F)cc(F)c3)nc3cnc(N4CCNCC4)nc32)c1	> 20 µM
CS(=O)(=O)Nc1cccc(-c2ccc3ncnc(N4CCNCC4)c3c2)c1	> 20 µM
CS(=O)(=O)N1CCC2(CC1)CN(c1ccncc1)C2	> 4 µM
CN1CC[C@@]2(CCCN(C(=O)c3cc(C(F)(F)F)cc(C(F)(F)F)c3)C2)C1	> 20 µM
O=C(c1ccncc1)N1CCC2(CC1)CCN(c1ccccc1)CC2	> 20 µM
COC(=O)N1CCC2(CC1)CN(C(=O)Nc1cccc(F)c1)C2	> 20 µM
COc1ccc(-n2c(=O)c(-c3cn(C)c4ccccc34)nc3cnc(N4CCOCC4)nc32)cc1	> 20 µM
O=C(c1cnccn1)N1CCC2(CC1)CN(c1ccncc1)C2	> 20 µM
COCCn1c(=O)c(C)nc2cnc(Nc3ccccc3)nc21	> 20 µM
COc1ncc2nc(-c3ccccc3)c(=O)n(C[C@H]3CCCO3)c2n1	> 20 µM
COc1ccc(C(=O)N2CCC3(CC2)CN(CC(C)C)C3)cc1	> 20 µM
COc1cccc(Cn2c(=O)c(-c3cc(F)cc(F)c3)nc3cnc(OC)nc32)c1	> 20 µM
COc1ncc2nc(-c3cccs3)c(=O)n(C)c2n1	> 20 µM
CNc1ncncc1-c1ccc(C(=O)N(C)C)cc1	> 20 µM
